Data on 40 molecules can be found in PubChem BioAssay (Tox21).

Each structure is given as a SMILES string. Values joined by “and” are separate entries in the source; they are usually repeats but may differ in a detail not shown here. Equal values may be shown once. Results filed as inconclusive are left out. Entries that show only a call come without a potency. Active and inactive are the calls of the source. The call rests on the fitted dose curve; in most records, active means well fitted inhibition curve with a large enough effect in the repeat runs; inconclusive means weak or mixed curves; inactive means no such curve, though single readings can be large or run the other way.
Potency means the concentration at half of the fitted maximal effect.

The experiment can be described thus: qHTS assay to identify small molecule antagonists of the thyroid receptor (TR) signaling pathway (AID 743065). Further: nearly all actives have a fitted effect of over 55% in size. As to conditions: GH3.TRE-Luc, T3-stimulated luciferase inhibition, 23.5 h; series mostly up to 70.3 µM. From the text:
U.S. Tox21 Program National Center for Advancing Translational Sciences [NCATS] NIH Chemical Genomics Center [NCGC] U.S. Environmental Protection Agency [EPA] National Institutes of Environmental Health Sciences [NIEHS] National Toxicology Program [NTP] U.S. Food and Drug Administration [FDA] Tox21 Assay Overview: Thyroid receptor (TR), a nuclear hormone receptor, plays an important role in development, proliferation, differentiation, metabolism, brain function, and cardiovascular system. […] To profile the Tox21 10K compound library in TR signaling, a cell-based GH3-TRE-Luc assay (GH3.TRE-Luc cell line, developed by the laboratory of Dr. Albertinka J. Murk, Wageningen University) was used to measure the inhibition of TR. GH3 (rat pituitary tumor) cells stably expressing a TR activity sensor consisting of two TR response elements and a luciferase reporter gene.
Tox21 Assay Protocol Summary: GH3.TRE-Luc cells were dispensed at 1500 cells/4 uL/well into 1536-well white solid bottom plates using a Multidrop Combi dispenser (Thermo Fisher Scientific Inc., Waltham, MA). After the assay plates were incubated at 37 C for 4 hours, 23 nL of library compound or DMSO controls was transferred to the assay plates by a pintool station (Kalypsys, San Diego, CA), followed by addition of 1 ul of T3 (1 nM, final concentration in the wells) to stimulate TR transactivation. The assay plates were incubated at 37 C for 23.5 h, and then 1 uL of CellTiter-Fluor reagent (Promega, Madision, WI) of measuring cytotoxicity was added to each well using a Bioraptr Flying Reagent Dispenser (FRD) workstation (Beckman Coulter, Indianapolis, IN, USA). The plates were incubated at 37 C and 5% CO2 for additional 30 min, and fluorescence intensity was measured by a ViewLux plate reader (PerkinElmer, Shelton, CT). For measuring luciferase reporter gene activity, 4 uL of ONE-Glo Luciferase Assay reagent (Promega) was added to each well using a Bioraptr FRD (Beckman Coulter), followed by 30 min incubation at room temperature. The luminescence intensity of plates was recorded by a ViewLux plate reader (PerkinElmer, Shelton, CT).
A general note: qHTS replaces the single test concentration by a dilution series.
Take `CC(C(=O)O)c1cccc(C(=O)c2ccccc2)c1` (stereo not given): the Potency entry is “inactive”.
Under `CCCCOCCOCCO` stands “inactive”; under `O=C1c2cccc(O)c2C(=O)c2c(O)cccc21`, “inactive”; under `OCCO`, “inactive”.
Regarding `O=C(OCc1ccccc1)c1ccccc1O`, the Potency result is “inactive”.
Under `O=c1oc(=O)c2cc3c(=O)oc(=O)c3cc12` stands “inactive”.
To `COC(=O)CCC(=O)OC` belongs “inactive”.
Under `O=C(O)c1ccccc1Nc1cccc(C(F)(F)F)c1` stands 23.7 µM (active) and 27.3 µM (active).
`Nc1ccc(Cl)cc1Cl`: the Potency entry is “inactive”.
To `CN(C)C(=N)N=C(N)N` belongs “inactive”.
In the case of `C=CC(C)(CCC=C(C)C)OC(C)=O` (stereo not given), the Potency result was “inactive”.
With `CC(C)OB(OC(C)C)OC(C)C`, the Potency result was “inactive”.
Under `CCC(C)(O)CCCC(C)C` (stereo not given) stands “inactive”; under `CC1=CC2C3CC(C=C3C)C2C1` (stereo not given), “inactive”; under `OC(CCl)CCl`, “inactive”.
To `Cc1ccc(C(=O)c2cc(O)c(O)c([N+](=O)[O-])c2)cc1` belongs 68.6 µM (active); to `Nc1ccccc1N`, 5.45 µM (active); to `CC(=O)CC/C=C(\C)CCC=C(C)C`, “inactive”.
Under `c1ccc2sc(SSN3CCOCC3)nc2c1` stands 13.7 µM (active) and 15.4 µM (active).
Consider `CCC(C)OC(=O)c1ccc(O)cc1` (stereo not given), for which the Potency entry was “inactive”.
Under `Cc1cccc([N+](=O)[O-])c1C` stands “inactive”.
To `C[Si](C)(C)O[Si](C)(C)C` belongs “inactive”.
To `CC(C)=CCCC(C)CCO` (stereo not given) belongs “inactive”.
For the molecule `O=C(c1ccccc1)c1ccccc1O`, the Potency result was “inactive”.
Take `O=CCc1ccccc1`: the Potency entry is “inactive”.
In the case of `Clc1nc(Cl)c(Cl)c(Cl)c1Cl`, the Potency result is “inactive”.
Under `CCCc1c(OCCCCc2nn[nH]n2)ccc(C(C)=O)c1O` stands 23.7 µM (active) and 61.1 µM (active); under `CCC(C)c1ccccc1O` (stereo not given), “inactive”.
Take `c1cc(N(CC2CO2)CC2CO2)ccc1OCC1CO1` (stereo not given): the Potency was 4.86 µM (active) and 3.86 µM (active).
On to `O=C(c1ccc(OCCN2CCCCC2)cc1)c1c(-c2ccc(O)cc2)sc2cc(O)ccc12`, for which the Potency is 6.68 µM (active) and 4.86 µM (active).
Consider `Cc1ncc[nH]1`, for which the Potency result was “inactive”.
To `CC(=O)C1(C)CC2=C(CCCC2(C)C)CC1C` (stereo not given) belongs “inactive”.
To `c1ccncc1` belongs “inactive”; to `CCCCCCCCCC(=O)OC`, “inactive”; to `Cc1ccc2c(n1)Oc1ccc(C(C)C(=O)OCC(=O)N(C)C)cc1C2` (stereo not given), “inactive”.
Turning to `Cc1ccc(C)c(O)c1C`, the Potency result was “inactive”.
Regarding `CC(=O)O[C@]1(C(C)=O)CC[C@H]2[C@@H]3C=C(Cl)C4=CC(=O)[C@@H]5C[C@@H]5[C@]4(C)[C@H]3CC[C@@]21C`, the Potency is 24.3 µM (active) and 54.5 µM (active).
`C[C@]12CCC(=O)C=C1CC[C@@H]1[C@@H]2C(=O)C[C@@]2(C)[C@H]1CC[C@]2(O)C(=O)CO`: the Potency result is “inactive”.
To `O=S(=O)(O)c1ccc(O)cc1` belongs “inactive”; to `CCC(C)CO` (stereo not given), “inactive”.
